Measurements as given in PubChem BioAssay (EPA / NIEHS).
“And” between values parts separate entries of the source, which are not always exact repeats. Equal entries are not always repeated. Inconclusive results are not listed. A structure can be active in one record and inactive in another. The source made the active and inactive calls. The calls were made as follows: active = hit-call score of the fitted dose curve at least 0.9, where 1 is the maximum; inconclusive = response in the unintended direction; inactive = score below 0.9.

Tests used:
[1] = ATG_XTT_Cytotoxicity: Cytotoxicity Assessment in the Attagene TRANS-FACTORIAL HepG2 Assay (AID 2283584);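 as to AC50: cells exposed to compound for 24 h before reading; active means loss of viability signal versus DMSO baseline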
Summary of the method: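 Cells: human HepG2, transiently transfected with MRTU reporter constructs. Exposure 24 h. Readout: XTT, cell number. Baseline/neg ctrl DMSO; loss-of-signal scored.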

[2] = TOX21_p53_BLA_p2_viability: Viability Assessment in the Tox21 HCT-116 p53 Agonism Beta-lactamase Assay, Phase 2 (AID 2283591);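 also: compound exposure lasted 16 h at 37 °C; actives lower the ATP signal meaning cytotoxicity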
Summary of the method: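 HCT-116 p53-bla cells (4000/well) rested 5 h at 37C, then received compounds in DMSO (217-fold dilution) for 16 h at 37C, 5% CO2. After the CCF4 read, CellTiter-Glo was added; ATP luminescence was read after 30 min at room temperature.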

[3] = target: Cellular tumor antigen p53 (Homo sapiens) (UniProt P04637); experiment: TOX21_p53_BLA_p2_ratio: Tox21 HCT-116 p53 Agonism Beta-lactamase Assay, Ratio, Phase 2 (AID 2283592)
Sequence of Cellular tumor antigen p53 (Homo sapiens) (P04637 whole entry, looked up): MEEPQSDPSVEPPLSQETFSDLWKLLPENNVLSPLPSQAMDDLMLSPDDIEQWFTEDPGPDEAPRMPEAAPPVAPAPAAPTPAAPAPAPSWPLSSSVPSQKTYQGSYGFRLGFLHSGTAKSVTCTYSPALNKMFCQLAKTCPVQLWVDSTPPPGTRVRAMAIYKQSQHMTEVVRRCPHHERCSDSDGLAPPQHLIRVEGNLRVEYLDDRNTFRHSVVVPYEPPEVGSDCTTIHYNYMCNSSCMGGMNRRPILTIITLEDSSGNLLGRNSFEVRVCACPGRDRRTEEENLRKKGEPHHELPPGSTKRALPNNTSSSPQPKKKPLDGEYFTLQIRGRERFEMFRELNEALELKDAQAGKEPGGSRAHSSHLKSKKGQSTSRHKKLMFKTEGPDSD
Summary of the method: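 Plated HCT116 p53-bla cells (4000/well) received compound after 5 h, then 16 h at 37C/5% CO2. CCF4-AM added, 2 h RT. Ratio of 460 to 530 nm emission taken as the p53 reporter signal.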

[4] = TOX21_p53_BLA_p3_viability: Viability Assessment in the Tox21 HCT-116 p53 Agonism Beta-lactamase Assay, Phase 3 (AID 2283593);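 also: cells exposed to compound for 16 h before reading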
Summary of the method: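 HCT-116 cells (4000/well) rested 5 h at 37C, then got DMSO compounds by pin tool (217-fold dilution) for 16 h at 37C, 5% CO2. After the bla read, CellTiter-Glo was added and luminescence read at 30 min, room temperature.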

[5] = target: Cellular tumor antigen p53 (Homo sapiens) (UniProt P04637); experiment: TOX21_p53_BLA_p3_ratio: Tox21 HCT-116 p53 Agonism Beta-lactamase Assay, Ratio, Phase 3 (AID 2283596)
Summary of the method: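 Cells were seeded at 4000/well, rested 5 h at 37C, then dosed with DMSO compound solutions (217-fold dilution) for 16 h. CCF4-AM substrate was loaded for 2 h at room temperature, and the 460/530 nm emission ratio was fitted for gain of signal versus DMSO.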

[6] = TOX21_p53_BLA_p4_viability: Viability Assessment in the Tox21 HCT-116 p53 Agonism Beta-lactamase Assay, Phase 4 (AID 2283597);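 also: hits lower the luminescence signal meaning cytotoxicity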
Summary of the method: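 Readout: ATP luminescence (CellTiter-Glo), measured 30 min after reagent addition at RT. The reagent followed a 2 h CCF4-AM incubation, and the cells had been exposed to compound for 16 h at 37C.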

[7] = target: Cellular tumor antigen p53 (Homo sapiens) (UniProt P04637); experiment: TOX21_p53_BLA_p5_ratio: Tox21 HCT-116 p53 Agonism Beta-lactamase Assay, Ratio, Phase 5 (AID 2283599)
Summary of the method: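 HCT-116 cells carrying a p53-inducible beta-lactamase reporter were seeded at 4000 cells/well and dosed after 5 h with compound in DMSO (217-fold dilution). After 16 h at 37C, CCF4-AM substrate was added for 2 h, and the 460/530 nm emission ratio was scored as gain-of-signal versus DMSO.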

[8] = TOX21_p53_BLA_p5_viability: Viability Assessment in the Tox21 HCT-116 p53 Agonism Beta-lactamase Assay, Phase 5 (AID 2283600)
Summary of the method: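 Workflow: seed 4000 cells per well, wait 5 h, add compounds (DMSO, 217-fold dilution), incubate 16 h, load CCF4-AM 2 h, add CellTiter-Glo, read luminescence after 30 min.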

[9] = target: Cellular tumor antigen p53 (Homo sapiens) (UniProt P04637); experiment: TOX21_p53_BLA_p4_ratio: Tox21 HCT-116 p53 Agonism Beta-lactamase Assay, Ratio, Phase 4 (AID 2283601)
Summary of the method: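 HCT116 cells carrying an inducible beta-lactamase reporter were plated at 4000 cells/well, rested 5 h, then exposed to compounds in DMSO (217-fold dilution) for 16 h at 37C. CCF4-AM substrate was loaded 2 h at room temperature; 460/530 nm emission ratio scored gain-of-signal versus DMSO.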

Measured: AC50

Cc1cc(C)nc(NS(=O)(=O)c2ccc(N)cc2)n1
inactive: all assays above

OCC#CCO
inactive: all assays above

CCCCCCOC(=O)C(C)C
not listed: [6] | [8]
inactive: all other assays above

O=C1OC(=O)c2c(Cl)c(Cl)c(Cl)c(Cl)c21
inactive: all assays above

CCO/C=C1\N=C(c2ccccc2)OC1=O
not listed: [8]
inactive: all other assays above

O=C(O)CNc1ccccc1
not listed: [6]
inactive: all other assays above

CCC(C)=O
inactive: [1] | [2] | [3] | [4] | [6]

COc1ccc(CCC(C)=O)cc1
not listed: [5] | [6] | [8]
inactive: all other assays above

CC(C)(C)CC(C)(C)c1ccc(OCCOCC[N+](C)(C)Cc2ccccc2)cc1
inactive: [8]
active: [1] 44.9 µM | [2] 37.1 µM and 32.8 µM | [3] 56.2 µM and 34.8 µM | [4] 60.7 µM and 23 µM | [6] 33.7 µM and 23 µM | [7] 79.3 µM and 36.8 µM | [8] 73.6 µM | [9] 70.9 µM and 42.1 µM

C=C(C)C(=O)OCC(CC)(COC(=O)C(=C)C)COC(=O)C(=C)C
not listed: [5] | [8] | [9]
inactive: all other assays above

CC(CN=Cc1ccccc1O)N=Cc1ccccc1O (centres undefined)
not listed: [6] | [8] | [9]
inactive: all other assays above

Cc1cccc(Nc2ccccc2)c1
not listed: [4] | [8]
inactive: all other assays above

CCCCCCCCCCCCCCN(CCO)CCO
active: [1] 28.3 µM
not listed: [7]
inactive: all other assays above

CCCCCc1ccco1
active: [4] 58 µM
inactive: all other assays above

CCOC(=O)C1OC1c1ccccc1 (centres undefined)
not listed: [6]
inactive: all other assays above

C=C(C#N)C(=O)OCC
not listed: [5]
inactive: all other assays above

CC(=O)O[C@@H]1CC2CCC1(C)C2(C)C (some centres undefined)
not listed: [6]
inactive: all other assays above

COc1ccccc1[N+](=O)[O-]
not listed: [6] | [8]
inactive: all other assays above

C=CC(=O)OCCCC
inactive: all assays above

CCC1(c2ccccc2)C(=O)NCNC1=O
not listed: [5] | [7]
inactive: all other assays above

CCOC(=O)CCc1ccccc1
inactive: [1] | [2] | [3] | [4] | [8]

OCc1cccc(Oc2ccccc2)c1
inactive: all assays above

CC(C)CCOC(=O)c1ccccc1
not listed: [5] | [6]
inactive: all other assays above

C=C(C)CNCC
not listed: [4] | [8]
inactive: all other assays above

CC1(C)C2=CCCC(C)(C)[C@]23CC[C@H]1C3
not listed: [5]
inactive: all other assays above

[O-]n1ccccc1=S.[O-]n1ccccc1=S.[Zn+2]
active: [1] 2.87 µM | [2] 14.3 µM [middle of 4 runs] | [3] 33.8 µM [middle of 4 runs] | [4] 20.3 µM [middle of 4 runs] | [6] 15.4 µM [middle of 4 runs] | [7] 24.8 µM [middle of 4 runs] | [8] 19.1 µM [middle of 4 runs] | [9] 21.1 µM [middle of 4 runs]

CCCOCCO
not listed: [5] | [9]
inactive: all other assays above

CCCCCC(=O)CC
not listed: [6]
inactive: all other assays above

OCCCCC(O)CO (centres undefined)
not listed: [5]
inactive: all other assays above

NC1CCCCC1N (centres undefined)
not listed: [5]
inactive: all other assays above

CCCCCCCCSCCO
inactive: [1] | [2] | [7]

Cc1occc(=O)c1OC(=O)C(C)C
inactive: [1] | [3] | [4] | [5]

CCCC(=O)OC(C)(C)Cc1ccccc1
not listed: [2]
inactive: all other assays above

O=C(Nc1ccc2c(O)c(N=Nc3ccc(N=Nc4ccc(S(=O)(=O)O)cc4)cc3)c(S(=O)(=O)O)cc2c1)c1ccccc1
inactive: [1] | [2] | [6] | [9]

CCCCC(CC)C(=O)OC(C)C (centres undefined)
not listed: [4] | [6]
inactive: all other assays above

CC(C)OCCO
not listed: [2] | [9]
inactive: all other assays above

CC1(C)O[C@@H]2C[C@H]3[C@@H]4CCC5=CC(=O)C=C[C@]5(C)[C@@]4(F)[C@@H](O)C[C@]3(C)[C@]2(C(=O)CO)O1
not listed: [2]
inactive: all other assays above

O=CN1CCOCC1
inactive: [1] | [2] | [3] | [7] | [9]

Brc1ccc(Br)c(Br)c1
not listed: [2]
inactive: all other assays above

CCOC(=O)[C@@H](C)Oc1ccc(Oc2nc3ccc(Cl)cc3o2)cc1
inactive: [1] | [2] | [3] | [7]

CC(C)NCC(O)COc1ccc(CC(N)=O)cc1 (centres undefined)
inactive: [1] | [2] | [3] | [7] | [8]

CCCC1O[C@@H]2C[C@H]3[C@@H]4CCC5=CC(=O)C=C[C@]5(C)[C@H]4[C@@H](O)C[C@]3(C)[C@]2(C(=O)CO)O1 (some centres undefined)
not listed: [2]
inactive: all other assays above

CCCOC(=O)c1c(Cl)c(Cl)c(Cl)c(Cl)c1C(=O)OCCC
inactive: [1] | [3]

CC(C)CC(C)CC(O)CC(C)C (centres undefined)
not listed: [2]
inactive: all other assays above
